# Measurements reported in the supplement of paper PMC10127200.
# “And” between values parts separate entries of the source, which are not always exact repeats. Equal values may be shown once. Where a name gives a salt, the structure may show the parent alone.
# Tests used:
# Test in all cases: Euclidean distance of Cell Painting phenotypic profile (signed KS, 77 features) to DMSO centroid (dimensionless distance); 5 or 10 uM (library dependent); higher = stronger phenotypic change vs DMSO (phenoactivity)
# Details in all cases: 48 h
# 786-O = tested on: 786-O
# Outline: (§1)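 Library compounds were applied at 10 or 5 uM, depending on the library, with 0.1% DMSO final, for 48 h to five cancer lines and a healthy fibroblast line. After staining, cells were imaged confocally at 20X across 9 fields per well, and Harmony extracted 77 features, each scored as a signed Kolmogorov-Smirnov statistic against vehicle wells on the same plate. Phenoactivity is the Euclidean distance between each profile and the median vehicle profile, with profiles first plate-position corrected, correlation-weighted and averaged over replicates at the top dose.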
# A549 = tested on: A549
# Outline: as §1
# DU145 = tested on: DU145
# Outline: as §1
# FB = tested on: FB
# Outline: as §1
# HEPG2 = tested on: HEPG2
# Outline: as §1
# OVCAR4 = tested on: OVCAR4
# Outline: as §1
Compound,Euclidean distance (786-O),Euclidean distance (A549),Euclidean distance (DU145),Euclidean distance (FB),Euclidean distance (HEPG2),Euclidean distance (OVCAR4)
O=C1Nc2ccccc2C1=O [Isatin],0.739,1.21,1.26,1.29,1.03,1.39
Nc1nccc2c1ncn2C1C=C(CO)C(O)C1O (stereo not drawn) [3-Deazaneplanocin A (DZNeP)],2.28,1.27,1.19,2.71,1.23,1.72
CC(=O)N[C@H]1[C@H]([C@H](O)[C@H](O)CO)OC(C(=O)O)=C[C@@H]1NC(=N)N [Zanamivir],1.74,1,0.755,0.983,0.8,1.21
CCC(=O)OCC(=O)[C@@]1(OC(=O)CC)[C@@H](C)C[C@H]2[C@@H]3CCC4=CC(=O)C=C[C@]4(C)[C@@]3(F)[C@@H](O)C[C@@]21C [Betamethasone Dipropionate],1.67,2.06,2.69,2.18,0.697,1.59
OC(CCN1CCCCC1)(c1ccccc1)C1CCCCC1 (stereo not drawn) [Trihexyphenidyl hydrochloride],1.04,1.1,0.794,0.849,1.17,2.16
O=C(c1c(F)ccc(NS(=O)(=O)N2CC[C@@H](F)C2)c1F)c1c[nH]c2ncc(-c3cnc(C4CC4)nc3)cc12,1.42,1.86,2.02,2.6,1.2,1.44
Cn1ncc(Cl)c1-c1cc(C(=O)N[C@H](CN)Cc2ccc(F)c(F)c2)oc1Cl,3.04,2.27,3.3,3.69,2.27,2.44
CO[C@H]1C[C@H](O[C@@H]2/C(C)=C/C[C@@H]3C[C@@H](C[C@]4(CC[C@H](C)[C@@H](C5CCCCC5)O4)O3)OC(=O)[C@@H]3C=C(C)/C(=N/O)[C@H]4OC/C(=C\C=C\[C@@H]2C)[C@]43O)O[C@@H](C)[C@@H]1O [Selamectin],1.94,3.16,6.67,1.24,0.681,1.04
CN(Cc1cnc2nc(N)nc(N)c2n1)c1ccc(C(=O)N[C@@H](CCC(=O)O)C(=O)O)cc1 [Methotrexate],1.77,3.08,1.05,0.72,1.55,2.57
CNCc1ccc(-c2cc(-c3nc(-c4ccc(S(=O)(=O)C(C)C)cc4)cnc3N)on2)cc1,3.55,3.91,3.77,4.87,3.55,4.32
CC(C)(C)c1cc(NC(=O)Nc2ccc(-c3cn4c(n3)sc3cc(OCCN5CCOCC5)ccc34)cc2)no1 [Quizartinib (AC220)],3.28,2.67,1.42,1.43,2.93,1.37
Cc1cc(C(=O)Nc2nc3cccc(Cl)c3n2[C@@H]2CCCCN(C(=O)/C=C/CN(C)C)C2)ccn1 [Nazartinib (EGF816. NVS-816)],1.87,1.93,1.67,3.18,2.99,1.9
COc1ccc(C(=O)CC(=O)c2ccc(C(C)(C)C)cc2)cc1 [Avobenzone],1.41,0.547,0.714,1.02,0.762,0.989
NCCCC[C@H](NC(=O)[C@@H](NC(=O)[C@H](Cc1c[nH]c2ccccc12)NC(=O)[C@H](CCCCN)NC(=O)[C@H](CCCCN)NC(=O)[C@H](Cc1c[nH]c2ccccc12)NC(=O)[C@H](Cc1c[nH]c2ccccc12)NC(=O)[C@H](CCCCN)NC(=O)[C@@H](N)CCCCN)C(c1ccccc1)c1ccccc1)C(N)=O,4.67,1.24,1.35,1.8,1.2,2.23
CO/N=C(\C(=O)N[C@@H]1C(=O)N2C(C(=O)O)=C(CSC(=O)c3ccco3)CS[C@H]12)c1csc(N)n1 [Ceftiofur],0.442,0.362,0.719,0.698,1.81,1.07
CO[C@@]1(NC(=O)C(C(=O)O)c2ccc(O)cc2)C(=O)N2C(C(=O)O)=C(CSc3nnnn3C)CO[C@@H]21 (stereo partly drawn) [Latamoxef sodium],1.53,0.777,1.09,0.907,0.797,1.39
C[C@@H]1COCCN1c1cc(C2([S@](C)(=N)=O)CC2)nc(-c2cc[nH]c3nccc2-3)n1,2.52,2.73,2.21,3.12,2.29,2.88
CCN(CC)CCOC(=O)C1(C2CCCCC2)CCCCC1 [Dicyclomine HCl],1.23,1.1,1.39,1.16,1.04,1.43
S=P(N1CC1)(N1CC1)N1CC1 [Thiotepa],2.52,3.76,2.03,2.35,2.68,3.07
C[C@H](Cn1cnc2c(N)ncnc21)OCP(=O)(O)O [Tenofovir],1.59,1.45,0.705,0.924,1.26,1.07
CC(C)Oc1ccc2c(=O)c(-c3ccccc3)coc2c1 [Ipriflavone (Osteofix)],1.22,1.44,1.15,1.17,0.723,2.28
CCc1cc2c(cc1CC)CC(NC[C@H](O)c1ccc(O)c3[nH]c(=O)ccc13)C2 [Indacaterol Maleate],0.915,0.63,1.14,1.67,0.818,1.02
C[C@@H]1[C@H](O)[C@@H](C)/C=C/C=C/C=C/C=C/C=C/C=C/C=C/[C@H](O[C@@H]2O[C@H](C)[C@@H](O)[C@H](N)[C@@H]2O)C[C@@H]2O[C@](O)(C[C@@H](O)C[C@@H](O)[C@H](O)CC[C@@H](O)C[C@@H](O)CC(=O)O[C@H]1C)C[C@H](O)[C@H]2C(=O)O [Amphotericin B],1.91,1.67,1.91,3.03,1.43,1.93

Compound,Euclidean distance (786-O),Euclidean distance (A549),Euclidean distance (DU145),Euclidean distance (FB),Euclidean distance (HEPG2),Euclidean distance (OVCAR4)
CCC(=O)NC[C@@H]1C[C@H]1c1cccc2c1CCO2 [Tasimelteon],1.21,1.04,0.924,1.26,0.397,1.28
Nc1nc(F)nc2c1ncn2[C@@H]1O[C@H](CO)[C@@H](O)[C@@H]1O [Fludarabine],1.67,1.6,1.17,1.81,1.21,1.63
N[C@@H](CSCCCO)C(=O)O [Fudosteine],1.5,1.77,0.71,1.34,0.516,1.3
O=C(O[C@@H]1Cc2c(O)cc(O)cc2O[C@@H]1c1ccc(O)c(O)c1)c1cc(O)c(O)c(O)c1 [(-)-Epicatechin gallate],1.61,0.725,1.16,1.3,0.724,0.782
Cc1cccc(C)c1N(CC(=O)Nc1ccc(-c2ncon2)cc1)C(=O)C1CCS(=O)(=O)CC1 [Amenamevir],1.07,0.772,0.783,1.3,0.5,1.2
O=C1c2c(O)cc(O)cc2OC(c2ccc(O)c(O)c2)C1O (stereo not drawn) [Taxifolin (Dihydroquercetin)],1.12,0.542,1.09,1.25,0.834,0.517
CN(c1ncccc1CNc1nc(Nc2ccc3c(c2)CC(=O)N3)ncc1C(F)(F)F)S(C)(=O)=O,1.25 and 2.75,3.05 and 1.62,2.34 and 1.3,3.61 and 1.66,2.58 and 1.31,3.25 and 1.45
COc1cc(N2CCN(C)CC2)ccc1Nc1nccc(-c2cn(C)c3cnccc23)n1,2.55,1.56,1.34,2.68,1.53,2.69
Cc1cc(C(C)(C)C)cc(C)c1CC1=NCCN1 [Xylometazoline HCl],0.708,0.547,0.707,0.795,0.707,0.903
Cc1c(Cl)cccc1Nc1ccccc1C(=O)O [Tolfenamic Acid],1.28,0.83,0.762,0.742,0.5,1.19
CC(C)NCC(O)c1ccc(O)c(O)c1 (stereo not drawn) [Isoprenaline HCl],1.55,1.42,1.07,1.04,0.596,1.2
CCOC(=O)CCC(=O)O[C@H]1[C@H](O[C@@H]2[C@@H](C)[C@H](O[C@H]3C[C@@](C)(OC)[C@@H](O)[C@H](C)O3)[C@@H](C)C(=O)O[C@H](CC)[C@@](C)(O)[C@H](O)[C@@H](C)C(=O)[C@H](C)C[C@@]2(C)O)O[C@H](C)C[C@@H]1N(C)C [Erythromycin Ethylsuccinate],1.09,0.82,1.09,1.04,0.715,1.3
CN(C)C(=O)[C@H](O)[C@H](Cc1ccccc1)NC(=O)c1cc2cc(Cl)ccc2[nH]1,0.476,0.757,0.712,1.01,1.05,0.908
COc1cc(N2CCC(N)CC2)ccc1Nc1ncc(Cl)c(-c2c[nH]c3ccccc23)n1,2.97,3.34,2.4,4.05,2.56,2.07
CCCc1nn(C)c2c(=O)[nH]c(-c3cc(S(=O)(=O)N4CCN(C)CC4)ccc3OCC)nc12 [Sildenafil Citrate],1.87,1.4,1.4,0.899,0.957,1.28
O=c1cc(-c2ccccc2)oc2cc(O)cc(O)c12 [Chrysin],1.58,1.09,1.1,1,1.37,1.37
CC(C)NC[C@H](O)COc1ccc(CCOCC2CC2)cc1 [Levobetaxolol HCl],1.03,0.954,0.622,0.99,0.412,0.877
N#CSc1cc(SC#N)c(N)nc1N,0.526,2.18,0.906,1.25,1.27,1.14
COc1cc([C@@H]2c3cc4c(cc3[C@@H](O[C@@H]3O[C@@H]5CO[C@@H](c6cccs6)O[C@H]5[C@H](O)[C@H]3O)[C@H]3COC(=O)[C@H]23)OCO4)cc(OC)c1O [Teniposide],2.74,3.77,4.38,3.23,3.39,3.66
O=C(O)c1cc(-c2ccccc2)nc2ccccc12 [Cinchophen],1.16,1.12,1.3,1.12,1.47,0.992
Cc1cc(C)nc(NS(=O)(=O)c2ccc(N)cc2)n1 [Sulfamethazine],1.04,0.914,,0.861,0.849,1.17
CC(C)(C)CC(C)(C)c1ccc(O)c(Cc2ccc(Cl)cc2Cl)c1 [Clofoctol],1.64,1.84,,1.21,0.886,1.7
Cc1c(C)c2c(c(C)c1O)CC[C@@](C)(CCC[C@H](C)CCC[C@H](C)CCCC(C)C)O2 [Vitamin E],0.972,1.04,,0.892,0.644,1.43
